# Rows were chosen to be rich in hits. Some 3.4% of all compounds tested hit in one or more screens of this group.
# GBA activity: alters purified human glucocerebrosidase activity; P04062; hit rate 1.1% among 48,000; Potency, µM; AID 360; purified enzyme, resorufin glucoside fluorescence (screen aimed at inhibitors), 20 min; in the data active = potency below about 15 µM; inconclusive = mostly about 16 µM to 33 µM;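 also: the screen sought inhibitors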
# Target sequence (P04062 whole entry, looked up): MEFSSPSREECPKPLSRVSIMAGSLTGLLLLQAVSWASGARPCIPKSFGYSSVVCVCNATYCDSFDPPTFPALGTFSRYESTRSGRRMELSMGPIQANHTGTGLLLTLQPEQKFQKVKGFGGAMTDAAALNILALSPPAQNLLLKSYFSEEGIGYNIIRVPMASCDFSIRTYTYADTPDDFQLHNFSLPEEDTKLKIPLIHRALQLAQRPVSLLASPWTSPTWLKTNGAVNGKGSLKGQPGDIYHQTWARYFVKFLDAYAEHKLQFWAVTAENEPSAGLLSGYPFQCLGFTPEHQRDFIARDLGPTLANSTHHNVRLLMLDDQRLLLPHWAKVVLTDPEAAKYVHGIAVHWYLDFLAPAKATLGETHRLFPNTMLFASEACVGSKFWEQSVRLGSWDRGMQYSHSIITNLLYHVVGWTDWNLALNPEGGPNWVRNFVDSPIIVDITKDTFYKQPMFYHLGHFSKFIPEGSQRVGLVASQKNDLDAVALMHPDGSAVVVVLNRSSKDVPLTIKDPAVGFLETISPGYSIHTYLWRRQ
#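 Normal human glucocerebrosidase (0.2 nM final) was assayed with resorufin β-D-glucopyranoside (30 uM final) in 50mM citric acid/KH2PO4, 10mM sodium taurocholate, 0.01% tween-20, pH 5.9. Compounds were titrated; fluorescence (Ex 548, Em 600) read after 20 min at RT.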
# FLuc inh: firefly luciferase inhibition; P08659; purified firefly luciferase, luminescence, 8 min; Potency, µM (series often up to 57.1 µM), without a hit: at the top dose activity change, negative = inhibition, most hits filed as inhibitors; hit rate 2.2% among 72,000; AID 411; active = well fitted inhibition curve with a large enough effect; inconclusive = small, poorly fitted or top-dose-only effect; also: % is scaled to controls: 0 for no effect and ±100 for the full control effect; nearly all actives have a fitted effect of over 40% in size
#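 Luminescence read-out after 8 min at room temperature; enzyme reaction used luciferin plus 10 uM ATP (linear range) in imidazole buffer pH 7.2 with KCl, MgCl2, Tween 20 and BSA. Each sample was run as a titration.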
# PK Bst: pyruvate kinase (B. stearothermophilus) modulation | purified pyruvate kinase, luminescence ATP production; ribose 5-phosphate activator present at AC10 | Potency, µM | hit rate 1.2% among 51,000 | AID 361; in the data active = potency below about 11 µM; inconclusive = mostly about 12 µM to 25 µM;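 the screen sought inhibitors and activators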;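 also: scaled between full activation by ribose 5 phosphate and full inhibition by luteolin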
# * = called active by the depositor; i = inactive; ? = inconclusive; · = no result shown; [ ] = another dose, or the depositor's remark. Potency is read from the fitted curve at half-maximal effect.
SMILES,GBA activity,FLuc inh,PK Bst
O=C(O)[C@H](Cc1ccc(O)c([N+](=O)[O-])c1)N1C(=O)c2ccccc2C1=O,·,2.3%[11.4 µM],·
CCOc1ccc(OCc2cccc(C(=O)N3CCOCC3)c2)cc1,>76.9,5.01µM*,8.48*
CNc1nc(-c2ccc(Cl)cc2)cs1,>76.9,10µM*,8.12*
O=C(CCCN1C(=O)c2ccccc2C1=O)Nc1ccc(S(=O)(=O)N2CCOCC2)cc1,>76.9,0.5%,>57
CN(/N=C\c1ccccc1O)c1ccc2ccccc2n1,·,-26.0%[11.4 µM],·
O=C(CCCCCN1C(=O)c2ccccc2C1=O)NCc1ccco1,>76.9,-0.9%,>57
C#C[C@H](N)CCC(=O)O,·,0.2%,·
COC(=O)c1c(C(=O)OC)n(CCCN)c2ccc(C)cc12,?,-33.3%,>57
CCN1CCN(CCCNC(=O)C2CCCN(c3nnc(-n4cccc4)s3)C2)CC1 (stereo not drawn),>76.9,-1.1%,>57
Fc1ccc(Nc2nc(-c3ccoc3)nc3ccccc23)cc1,·,0.9%[2.29 µM],·
COc1ccccc1N1CCN(C(=O)CSc2ncccc2-c2nc3ccccc3[nH]2)CC1,>76.9,?,i
O=c1oc2c(CN3CCCCC3)c(O)ccc2cc1-c1nc2ccccc2[nH]1,>76.9,-22.0%,·
CCC(=O)Nc1ccc(NC(=O)c2ccco2)c(OC)c1,>76.9,-15.6%,·
CC(C)c1ccc2c(c1)CC[C@H]1[C@@](C)(CN)CCC[C@@]21C,·,3.5%[11.4 µM],·
N#CCCn1c(=O)c(-c2cc(F)cc(F)c2)nc2cnc(OCc3ccccc3)nc21,·,-0.3%[11.4 µM],·
Cc1ccc2c(c1)c1cccc3c1n2CCN3CCC(N)=O,·,10µM*,·
COc1ccc(NC(=O)N2CCC3(CC2)CCN(C(=O)c2cccc(F)c2)CC3)cc1,·,2.3%[11.4 µM],·
COc1ccc(-n2c(=O)c(-c3ccc(Cl)cc3)nc3cnc(N(C)C)nc32)cc1,·,-1.0%[11.4 µM],·
COc1ccccc1N1CCN(C[C@@H](C(=O)NC(C)(C)C)c2ccccc2)CC1,·,2.9%,·
COc1ccc2nc(NCc3ccccc3)[nH]c2c1,·,15.8µM*,·
Cc1cccc(Nc2nc(N)nc(CN3CCN(Cc4ccc5c(c4)OCO5)CC3)n2)c1,9.79*,-2.8%,>57
C[N+](C)(C)c1cc2c(nn1)Nc1ccccc1S2,·,-22.2%[11.4 µM],·
COc1ccc(-c2noc(-c3ccco3)n2)cc1OC,>76.9,12.6µM*,i
CCOc1ccc(NC(=O)c2ccncc2)cc1,i,-10.5%,·
COc1ccc(C2CC(C(F)(F)F)n3nc(C(=O)O)c(Cl)c3N2)cc1OC (stereo not drawn),·,-5.8%,·
SMILES,GBA activity,FLuc inh,PK Bst
Cc1nc2cnc(N(C)C)nc2n(CCC#N)c1=O,·,0.9%[11.4 µM],·
CCOC(=O)C1CCCN(C(=O)N2CCOCC2)C1 (stereo not drawn),·,0.7%,·
O=C(c1cccc(F)c1)N1CCC[C@@]2(CCN(c3ccccn3)C2)C1,·,0.1%[11.4 µM],·
COc1ccc(S(=O)(=O)N2CCCC(C(=O)Nc3cccnc3)C2)cc1Cl (stereo not drawn),?,2.0%,>57
COC(=O)C/C=C\[C@@H](C)[C@@H](/C=N\O[C@@H](C)CN1CCCCc2nc(C)c(C)cc21)OC,·,1.4%[11.4 µM],·
COc1ccc(NC(=O)N2CC3(CCN(C(=O)c4cnccn4)CC3)C2)cc1,·,-0.1%[11.4 µM],·
CCOC(=O)c1cnc(-n2cc(C)cn2)nc1Nc1ccccc1OC,12.3*,2.8%,>57
Cc1cc(C(=O)CSc2nc3ccccc3o2)c(C)n1C1CC1,13.5*,-9.2%,>57
CCSc1nnc(NC(=O)c2ccc(C)o2)s1,>76.9,-0.8%,>57
Cc1ccc2cc(C(c3nnnn3CC3CCCO3)N3CCCC4(CCCCC4)C3)c(=O)[nH]c2c1 (stereo not drawn),10.1*,-4.7%,>57
Nc1nc(CN2CCN(c3ccc(F)cc3)CC2)nc(N2CCCc3ccccc32)n1,10.4*,2.6%,>57
CCC(=O)Nc1ccc(C(=O)Cn2nc(C(=O)O)c3ccccc3c2=O)cc1,4.62*,1.7%,>57
COc1ccc(-c2cc(N3CCCC3)n3ncnc3n2)cc1,>76.9,1.8%,9.21*
Cc1ccc2c(c1)N[C@H](c1ccc(C(=O)O)cc1)c1cccn1-2,·,1.6%[11.4 µM],·
Cc1nc(N2CCOCC2)[nH]c(=O)c1CCC(C)C,>76.9,0.0%,>57
CC1CCCN(Cc2nc3c(c(=O)n(C)c(=O)n3C)n2Cc2c(F)cccc2Cl)C1 (stereo not drawn),·,6.31µM*,·
CC(=O)O[C@H]1CC[C@@]2(C)[C@@H](CC[C@H]3[C@H]2CC(=O)[C@@]2(C)[C@@H]3C[C@H]3CC(C)=CC(=O)[C@H]32)C1,·,2.9%[11.4 µM],·
COc1ccc(-c2cn3c(C)c(C(=O)NCCN4CCOCC4)sc3n2)cc1,i,-9.8%,·
CC(=O)c1cccc(NC(=O)c2ccco2)c1,>76.9,0.7%,>57
N#Cc1c(N)n[nH]c1-c1cc2c([nH]1)CCCC2,·,-5.1%,6.28*
CC(=O)[C@@H]1[C@H]2[C@@H](C(=O)[C@H]3OC[C@H]2O3)[C@@H]2C=Cc3ccccc3N12,·,-13.5%[11.4 µM],·
OC[C@@H]1O[C@@H](n2cnc3c(NCc4ccco4)ncnc32)[C@H](O)[C@H]1O,·,-2.0%[11.4 µM],·
O=C(O)C1CCCN1S(=O)(=O)c1cccc2cccnc12 (stereo not drawn),·,2.9%,·
Cc1cccc(CNc2ncncc2-c2ccccc2C)c1,·,3.4%[2.29 µM],·
Cc1cnc(CNc2nc(-c3ccoc3)nc3ccccc23)cn1,·,-3.1%[2.29 µM],·
SMILES,GBA activity,FLuc inh,PK Bst
Cc1nc(N2CCc3ccccc3C2)[nH]c(=O)c1CCC(C)C,5.28*,0.0%,>57
COc1ccc(N2CCN(C(=O)c3ccc(C)cc3Cl)CC2)cc1,>76.9,1.4%,·
O=C1C(=C(O)c2ccccc2)C(=O)c2ccccc21,·,-5.3%,·
c1ccc2c(c1)CCN(c1nc3cc4c(cc3s1)OCCO4)C2,>76.9,0.316µM*,0.439*
COc1cccc(C(=O)Nc2ccc(NC(=O)C(C)(C)C)cn2)c1,>76.9,3.98µM*,3.74*
CN(C)CC[C@H](c1ccc(Br)cc1)c1ccccn1,·,3.8%[25.5 µM],·
Cc1cc(N2CCCCC2)n2ncc(-c3ccc(Cl)cc3)c2n1,?,12.6µM*,i
CN1CCN(c2ncc3nc(-c4ccccc4)c(=O)n(CCC#N)c3n2)CC1,·,0.2%[11.4 µM],·
CCCCN1CCc2c([nH]c3c(C)cccc23)C1=O,9.79*,-3.6%,>57
CCCC(C(=O)NCc1ccco1)N(C(=O)CNS(=O)(=O)c1ccccc1)c1ccccc1OC (stereo not drawn),15.2*,2.5%,>57
CC(C)(Oc1ccc(-c2cccc3ccccc23)cc1)C(=O)O,·,1.9%[11.4 µM],·
c1csc(-c2nnc3ccccn23)c1,>76.9,3.4%,6.99*
CC(C)[C@H]1C(=O)C(C(N)=O)=C(O)[C@]2(O)C(=O)C3=C(O)c4c(O)ccc(N(C)C)c4C[C@H]3C[C@@H]12,·,-7.3%,·
CNc1ccc(C(O)(C(F)(F)F)C(F)(F)F)cc1C(O)(C(F)(F)F)C(F)(F)F,12.6*,1.9%,>57
O=C(Cn1c(NCCCO)nc2ccccc21)c1ccc(Br)cc1,>76.9,1.7%,>57
c1ccc(C2=Nn3c(nnc3-c3cc(-c4ccccc4)n[nH]3)SC2)cc1,8.53*,?,>11.4
CSc1ccc(NC(=O)Nc2cc(C)ccn2)cc1,·,2.51µM*,·
Cc1cc(C)c(NC(=O)NC(=O)c2cccc(F)c2)c(C)n1,i,-1.3%,>57
COc1cccc2sc(Nc3nc(-c4ccccn4)cs3)nc12,>76.9,?,·
C[N+](C)(C)CCCSc1nc2ccccc2[nH]1,·,1.7%[11.4 µM],·
COc1nc(-c2ccccc2)ccc1-c1noc(-c2ccc(F)cc2)n1,>76.9,1.9%,>57

# Compound activity: PubChem BioAssay, National Center for Advancing Translational Sciences (NCATS)
